This is an account of results in PubChem BioAssay (NCI).

Some test systems named below: NCI-H23 lung; NCI-H226 lung; NCI-H322M lung; HOP-62 NSCLC; NCI-H460 lung; HOP-92 NSCLC; NCI-H522 lung; 786-0 renal; COLO 205 colon; DU-145 prostate; K-562 leukemia; MALME-3M melanoma; MDA-MB-231 breast; SF-268 CNS; SF-295 CNS; SF-539 CNS; UACC-257 melanoma; M14 melanoma; RXF 393 renal; A549/ATCC NSCLC.
Experiment in all cases: NCI-60 one-dose screen, 48 h (100 = growth as untreated, 0 = no growth, -100 = all killed)
Common to all, as to settings: 10 µM unless noted

The structures appear in SMILES notation. The panel holds about 83,000 compounds, 20% with a hit somewhere; the sample as a whole holds those more often.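 Activity criterion: percent growth below 10, measured after cells in 96-well plates were exposed to a single compound concentration for 48 hours.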 Values without a mark were called inactive. Activity calls are given as the source filed them.

With `COc1ccc(-c2nc(SC(C)C)nc(NNC(N)=O)c2C#N)cc1`, the growth was 97.8% in the experiment on NCI-H23 lung; 95.4% in the experiment on NCI-H226 lung; 94.2% in the experiment on NCI-H322M lung; 83.7% in the experiment on HOP-62 NSCLC; 94.5% in the experiment on NCI-H460 lung; 78% in the experiment with HOP-92 NSCLC. Moreover, the growth in the experiment on NCI-H522 lung is 63.4%; with 786-0 renal it was 95.5%; in the experiment on COLO 205 colon, 117%; in the experiment on DU-145 prostate, 94.2%; with K-562 leukemia, 25.7%; with MALME-3M melanoma, 81.2%. For the same molecule, the growth in the experiment on MDA-MB-231 breast was 78.8%; in the experiment on SF-268 CNS it was 84.9%; in the experiment on SF-295 CNS it was 88.7%; in the experiment with SF-539 CNS it was 85.1%; with UACC-257 melanoma, 99.8%; in the experiment on M14 melanoma it was 99.6%.
As for `CC(O)(CO)c1ccccc1` (stereo not given), the growth was 96% in the experiment on NCI-H23 lung; 99.6% with NCI-H226 lung; 102% in the experiment on NCI-H322M lung; 96.9% in the experiment with HOP-62 NSCLC; 105% in the experiment on NCI-H460 lung; 94.2% in the experiment on HOP-92 NSCLC. Also, the growth was 105% in the experiment on NCI-H522 lung; 99% in the experiment with 786-0 renal; 103% with COLO 205 colon; 105% in the experiment with DU-145 prostate; 120% with K-562 leukemia; 95.3% in the experiment with MALME-3M melanoma. The growth in the experiment with MDA-MB-231 breast is 97.7%; with RXF 393 renal it was 109%; in the experiment with SF-268 CNS it was 101%; in the experiment with SF-295 CNS, 98.6%; in the experiment on SF-539 CNS, 92.4%; with UACC-257 melanoma it was 93.9%. Also, the growth with M14 melanoma was 94.6%.
Turning to `COc1cc2nnn3c4ncccc4c(N=O)c3c2cc1OC`, the growth is 112% in the experiment with NCI-H23 lung; 97% in the experiment on NCI-H226 lung; 78.6% in the experiment with NCI-H322M lung; 106% with HOP-62 NSCLC; 84.9% in the experiment with NCI-H460 lung; -12% (active) with HOP-92 NSCLC. The growth is -34.3% (active) in the experiment with NCI-H522 lung; 95.2% in the experiment with A549/ATCC NSCLC; 48.2% in the experiment on 786-0 renal; 102% with COLO 205 colon; 102% in the experiment on DU-145 prostate; 91.2% in the experiment with MALME-3M melanoma. Further, the growth is 78.6% in the experiment with MDA-MB-231 breast; 30.3% in the experiment on SF-268 CNS; 111% with SF-295 CNS; 98.6% in the experiment with SF-539 CNS; 76.1% with UACC-257 melanoma; 104% with M14 melanoma.
`O=C(Nc1ccccc1)Oc1ccccc1-c1ccccc1`: the growth with NCI-H23 lung is 97.7%; in the experiment on NCI-H226 lung it was 93.3%; in the experiment on NCI-H322M lung it was 105%; in the experiment on HOP-62 NSCLC it was 74.9%; with NCI-H460 lung, 99.7%; in the experiment on HOP-92 NSCLC, 94.7%. For the same molecule, the growth was 83.7% in the experiment with NCI-H522 lung; 73.8% in the experiment with A549/ATCC NSCLC; 93.5% in the experiment with 786-0 renal; 96% in the experiment with COLO 205 colon; 105% in the experiment with DU-145 prostate; 95% with MALME-3M melanoma. Also, the growth in the experiment with MDA-MB-231 breast is 109%; with SF-268 CNS, 96.2%; in the experiment on SF-295 CNS it was 97.4%; in the experiment with SF-539 CNS, 105%; in the experiment with UACC-257 melanoma, 80.8%; in the experiment on M14 melanoma, 85.2%.
`N#Cc1cc(-c2nc3ccccc3s2)c(=O)n(NS(=O)(=O)c2ccc(Cl)cc2)c1N`: the growth was 94.9% with NCI-H23 lung; 80.8% in the experiment with NCI-H226 lung; 102% with NCI-H322M lung; 89.6% with HOP-62 NSCLC; 105% with NCI-H460 lung; 98.6% in the experiment with HOP-92 NSCLC. For the same molecule, the growth in the experiment on NCI-H522 lung was 96.3%; with 786-0 renal, 105%; in the experiment with COLO 205 colon it was 122%; in the experiment with DU-145 prostate, 110%; with K-562 leukemia, 96.7%; in the experiment with MALME-3M melanoma, 105%. Further, the growth in the experiment on MDA-MB-231 breast was 87.2%; in the experiment with RXF 393 renal, 109%; in the experiment on SF-268 CNS, 97.8%; in the experiment on SF-295 CNS it was 110%; in the experiment on SF-539 CNS, 93.9%; in the experiment with UACC-257 melanoma, 111%. Also, the growth with M14 melanoma was 97.5%.
Consider `CC(=O)Nc1ccc(S(=O)(=O)NC2CCCCC2)cc1`, for which the growth with NCI-H23 lung was 99.9%; in the experiment on NCI-H226 lung, 86.6%; in the experiment with NCI-H322M lung it was 96.5%; with HOP-62 NSCLC, 96.3%; with NCI-H460 lung it was 102%; in the experiment with HOP-92 NSCLC, 89.3%. The growth in the experiment on NCI-H522 lung is 92%; in the experiment with 786-0 renal it was 99.8%; in the experiment on COLO 205 colon it was 103%; in the experiment with DU-145 prostate, 113%; in the experiment with K-562 leukemia, 100%; in the experiment with MALME-3M melanoma, 98.1%. The growth is 97.3% in the experiment with MDA-MB-231 breast; 104% in the experiment on SF-268 CNS; 96.4% in the experiment on SF-295 CNS; 103% with SF-539 CNS; 95.8% in the experiment on UACC-257 melanoma; 101% in the experiment on M14 melanoma.
